Only some compounds are listed: those with a hit (about 1.6% of all), similar ones and a draw of the others.
KCNQ2 enhance: potentiators of rat KCNQ2 potassium channel | O88943 | CHO-K1 KCNQ2, FluxOR thallium flux fluorescence; active compounds read high | B-score at 10 µM | 310,000 tested, 0.54% active | AID 2239;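 active = fluorescence ratio B-score at least 3 SD of library B-scores, with initial fluorescence B-score within 3 of them, cut at about 5.3 in these data; same plate scores as AID 2156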;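 note: B-score of peak minus minimum over baseline fluorescence ratio after K+ and Tl+ stimulus; positive B-score means potentiation of KCNQ2 with more thallium influx and brighter signal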
Target sequence (O88943 whole entry, looked up): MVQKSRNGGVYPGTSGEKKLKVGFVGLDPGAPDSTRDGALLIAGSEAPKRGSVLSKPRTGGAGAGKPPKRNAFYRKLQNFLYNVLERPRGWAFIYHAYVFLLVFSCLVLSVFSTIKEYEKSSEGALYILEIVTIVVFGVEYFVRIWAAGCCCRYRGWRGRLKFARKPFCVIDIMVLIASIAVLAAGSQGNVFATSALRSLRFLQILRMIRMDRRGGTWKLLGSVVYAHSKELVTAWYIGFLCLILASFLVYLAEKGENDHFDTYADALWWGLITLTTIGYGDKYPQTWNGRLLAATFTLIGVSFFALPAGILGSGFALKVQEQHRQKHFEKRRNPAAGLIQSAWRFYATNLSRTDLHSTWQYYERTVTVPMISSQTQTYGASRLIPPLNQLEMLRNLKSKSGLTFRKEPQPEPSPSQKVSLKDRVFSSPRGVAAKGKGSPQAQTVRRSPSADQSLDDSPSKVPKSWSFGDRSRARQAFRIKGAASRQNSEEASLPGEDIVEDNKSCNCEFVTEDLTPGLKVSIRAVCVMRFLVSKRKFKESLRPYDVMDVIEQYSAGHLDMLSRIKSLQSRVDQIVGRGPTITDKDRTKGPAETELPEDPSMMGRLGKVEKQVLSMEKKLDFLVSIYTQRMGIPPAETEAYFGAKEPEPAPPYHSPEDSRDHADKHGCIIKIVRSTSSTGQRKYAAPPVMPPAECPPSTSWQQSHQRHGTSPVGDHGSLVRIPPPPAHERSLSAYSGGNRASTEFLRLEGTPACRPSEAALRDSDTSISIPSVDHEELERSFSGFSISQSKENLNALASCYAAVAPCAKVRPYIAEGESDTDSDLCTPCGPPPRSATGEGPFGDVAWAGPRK
KCNQ2 inh: KCNQ2 (rat) channel inhibition. B-score at 10 µM. 310,000 tested, 1.1% active. CHO-K1 KCNQ2, FluxOR thallium flux, 20 min; active compounds read low. AID 2156;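 active = fluorescence ratio B-score at most minus 3 library SDs, with starting brightness B-score within 2 library SDs, cut at about -5.5 in these data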
* hit, by the source's call; i = inactive; . = no result shown.

SMILES	KCNQ2 enhance	KCNQ2 inh
N#Cc1c(N)nc2c(c1-c1ccccc1)CCC2	.	i
CC(C)Nc1ccc(Nc2ccnc3cc4ccccc4cc23)cc1	.	i
COc1ccc(CNC(=O)CN2C(=O)C(C)N(c3ccc(C)cc3)C2=O)cc1 (stereo not given)	.	i
CCN(CC)c1nc(C#N)nc(N(CC)CC)n1	.	i
O=P(Cc1ccccc1)(c1ccccc1)c1ccccc1	.	i
Cc1cccnc1Nc1nc(-c2ccc(F)cc2)cs1	-7.21	-7.21*
CC(=O)N(CCC(c1ccco1)C(C)C)Cc1ccc(Cl)cc1 (stereo not given)	.	i
CCc1ccc(-c2cn(-c3nc(C)cc(C)n3)c(=N)o2)cc1	-6.37	-6.37*
COc1ccc(S(=O)(=O)NCC2CCCO2)cc1NC(=O)c1ccccc1F (stereo not given)	.	i
Cn1nnc2cc(NC(=O)Nc3cccc(C(F)(F)F)c3)ccc21	.	i
O=C(Cc1cccs1)NC(c1ccccc1)c1ccccc1	.	i
CC1CCN(CCCNC(=O)c2ccc3c(Cl)c4c(nc3c2)CCCC4)CC1	.	i
COc1ccccc1C(=O)N(CCN(C)C)c1nc2cc(C)cc(C)c2s1	.	i
O=C(Nc1cccnc1Oc1ccc(Cl)cc1)c1cccc2ccccc12	-5.99	-5.99*
CCOC(=O)N1CCN(CC(O)COc2ccccc2C(C)C)CC1 (stereo not given)	0.55	i
CCOc1ccc(NC(=O)C2CC3CCC2C3)cc1 (stereo not given)	0.07	i
COC(=O)c1cn(NC(=O)Cc2cccc(C(F)(F)F)c2)c(=O)c2ccccc12	3.5	i
CCOC(=O)c1ccc(N2CCCCC2)c(NS(=O)(=O)c2ccc(C)cc2)c1	-7.31	-7.31*
C[C@H](CO)NC(=O)[C@H](C)[C@H]1C[C@]1(C)[C@H](NC(=O)OCc1ccccc1)c1ccccc1	0.67	i
O=[N+]([O-])c1c(Nc2ccccn2)cc(Cl)c2nonc12	-11.2	-11.2*
Cc1ccc(S(=O)(=O)N2c3ccccc3OCC2C(C)(C)C)cc1 (stereo not given)	.	i
COC(=O)c1cc(-c2cccs2)nn1-c1ccccc1	0.05	i
O=S(=O)(c1ccc2nc(N3CCN(c4ccccc4)CC3)ccc2c1)N1CCCCC1	0.04	i
COc1ccc(C(CNC(=O)COc2cc(C)c(Cl)c(C)c2)N2CCCCC2)cc1 (stereo not given)	-5.99	-5.99*
COCCCn1c(=O)c2ccccc2n2c(=S)[nH]nc12	.	i
SMILES	KCNQ2 enhance	KCNQ2 inh
Cc1cccc(C)c1-n1c(C)cc(/C=N\NC(=O)CC(=O)NC2CCCCC2)c1C	8.41*	i
Cc1ccccc1OCC(=O)Nc1c2c(nn1C(C)(C)C)CS(=O)(=O)C2	0.42	i
CCCCC1(Cc2cccc([N+](=O)[O-])c2)C(=O)N(c2ccccc2)N(c2ccccc2)C1=O	-6.93	-6.93*
CC(C)c1ccc(C(=O)N(c2ccccn2)C(C)c2ccco2)cc1 (stereo not given)	.	i
Cn1c(=O)c2c(SCC(=O)Nc3nccs3)nc(C3CC3)nc2n(C)c1=O	0.34	i
O=C(CN1CCN(c2ccc(Cl)cc2)CC1)Nc1cccc(F)c1	.	i
O=C(NCCN1CCOCC1)C1CC(=O)N(c2ccc(Cl)cc2)C1 (stereo not given)	0.31	i
CCOc1ccc(OCCOCCN2CCc3ccccc3C2)cc1	1.21	i
CC1(C)Cc2c(C#N)c(NCc3ccco3)nc(-c3ccco3)c2CO1	0.49	i
Cc1ccccc1Cn1c(CN2CCc3ccccc3C2)nc2c1c(=O)n(C)c(=O)n2C	-6.13	-6.13*
COc1ccccc1CNn1c(-c2cccc(C)c2)nc2ccccc2c1=O	-7.58	-7.58*
Cc1ccc(N(CC(=O)Nc2ccccc2-c2ccccc2)S(=O)(=O)c2ccccc2)c(C)c1	-7.7	-7.7*
COc1ccc(OC)c(NC(=O)Cn2c(=O)n(CC3CCCO3)c(=O)c3cc(OC)c(OC)cc32)c1 (stereo not given)	.	i
COc1ccc(CNCC(O)(c2ccccc2)c2ccc(F)cc2)cc1OC (stereo not given)	0.98	i
COc1ccc(C(=O)NCCc2nnc3ccc(SCC(=O)N4CCOCC4)nn23)cc1	.	i
Cc1oc(-c2ccccc2F)nc1CN1CCC(C(=O)NC2CCCc3ccccc32)CC1 (stereo not given)	-7.33	-7.33*
COc1ccc(C(=O)CCc2ccccc2)c(O)c1	.	i
COc1ccc(CCN(Cc2nc(-c3ccccc3)no2)Cc2nc(-c3ccccc3)no2)cc1OC	-6.22	-6.22*
O=S(=O)(NCc1csc(-c2cccs2)n1)c1cccs1	.	i
CCOc1ccc(S(=O)(=O)N(C)c2ccc(OCC(=O)NCCc3ccc(OC)cc3)cc2)cc1	.	i
C=CCn1c(C)nnc1SCC(=O)Nc1oc(C)c2c(C)n[nH]c(=O)c12	.	i
N#C/C(=C\c1cccnc1)C(=O)Nc1ccc(Cl)cc1	.	i
Cc1oc2ccc(OCc3ccccc3Cl)cc2c1C(=O)O	2.85	i
O=C(OCC(=O)N1CCCC1)c1ccc(S(=O)(=O)Nc2ccccc2)cc1	0.52	i
COc1ccc(Br)cc1/C=N/Nc1cccc(C(=O)O)c1	0.77	i
SMILES	KCNQ2 enhance	KCNQ2 inh
O=[N+]([O-])c1cc(O)c2ncccc2c1	10.1*	i
Cc1cc(Cl)ccc1OCCCC(=O)NNC(=O)c1ccccc1O	.	i
Cc1ccc(C(=O)O/N=C(\N)c2ccc(Br)cc2)cc1C	0.55	i
COc1ccc(Br)cc1-c1noc(-c2ccccc2)n1	.	i
CCCN1C(=O)/C(=C/c2ccc(C)s2)SC1=Nc1ccc(OC)cc1	-6.17	-6.17*
Cc1ccc(C(=O)CCS(=O)(=O)c2ccc(F)cc2)cc1	-6.29	-6.29*
Cc1cc(C(=O)CSc2ccc(F)cc2)cc(C)c1OC(=S)N(C)C	-6.05	-6.05*
CC1CCCCC1NC(=O)C1CCCN(S(=O)(=O)c2ccc(-n3cnnn3)cc2)C1 (stereo not given)	0.22	i
O=C(NC1CCCCC1)C(c1cccs1)N(C(=O)Cc1c[nH]c2ccccc12)c1ccc(F)cc1 (stereo not given)	-6.76	-6.76*
O=C(NC1CCCC1)c1cc2nc(-c3ccccc3)cc(-c3ccccc3)n2n1	.	i
Cc1ccc(-c2cc(C(=O)NCCCN3CCOCC3)c3ccccc3n2)cc1	0.19	i
CCOc1ccccc1NC(=O)C(OC(=O)c1ccc(CC)cc1)c1ccccc1 (stereo not given)	-6.43	-6.43*
O=C(Nc1ccc(C(=O)O)cc1)/C(=C\c1ccc2c(c1)OCO2)NC(=O)c1ccco1	6.47*	i
CCCCN(C(=O)CN1C(=O)C2CCCCC2C1=O)c1c(N)n(CCCC)c(=O)[nH]c1=O (stereo not given)	1.29	i
Cc1ccc2c(CN3CCCCC3CCO)cc(=O)oc2c1 (stereo not given)	0.14	i

Compound activity (PubChem)
